Source: PubChem (National Center for Advancing Translational Sciences (NCATS))
Hits are enriched below; roughly 2.7% of the tested compounds scored in any of these assays.
LDHA inh = qHTS assay for inhibitors of human lactate dehydrogenase; L-lactate dehydrogenase A chain (Homo sapiens), P00338; purified LDHA, NADH/diaphorase-resazurin fluorescence; stronger effect = lower value; activity change, % (values are at about 110 or 230 µM); 480,000 compounds, 0.15% hits; AID 1347041, 2019; in the data active means activity change below about -30%; inconclusive means mostly about -25% to -30%;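 further: plate controls were DMSO wells for no effect and wells without enzyme for full effect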
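Human LDH5 at 2 nM final in Tris HCl pH 7.4 with 0.06 mM NADH and 0.2 mM pyruvate, reacted 5 minutes at room temperature. Remaining NADH coupled via diaphorase/resazurin; resorufin fluorescence read at 0 and 20 minutes, normalized to enzyme-free and DMSO wells.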
12-LOX inh = Primary qHTS assay for inhibitors of human arachidonate 12S-lipoxygenase (ALOX12): Round 2 | purified 12hLO, xylenol orange hydroperoxide absorbance | 580,000 compounds, 1.1% hits | Potency, µM (doses to about 108 µM), for inactives: at the highest dose activity change, negative = inhibition, actives largely listed as inhibitors | Polyunsaturated fatty acid lipoxygenase ALOX12 (Homo sapiens), P18054; further: potency means the concentration at half of the fitted maximal effect; on the % scale 0 is the no-effect control and ±100 the full control effect
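Purified human 12hLO (150 nM final) in 25 mM Hepes, 0.01% Triton X-100, pH 7.0 was preincubated 15 min at room temperature with compound. Then 40 uM arachidonic acid was added, 30 min. Hydroperoxide was read by Fe-XO absorbance ratio 573/405 nm.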
IDH1 R132H inh = qHTS for Inhibitors of mutant isocitrate dehydrogenase 1 (IDH1): qHTS | IDH1-R132H enzyme, NADPH consumption, diaphorase/resazurin fluorescence | Isocitrate dehydrogenase [NADP] cytoplasmic (Homo sapiens), O75874 | 390,000 compounds, 0.093% hits | Potency, µM (series often up to 76.6 µM), without a hit: top-dose activity change, negative = inhibition, actives largely listed as inhibitors | AID 602179, 2012; further: potency means the concentration at half of the fitted maximal effect; on the % scale 0 is the no-effect control and ±100 the full control effect; nearly all actives have a fitted effect of over 65% in size
Target sequence (O75874 whole entry R132H, stated change not applied): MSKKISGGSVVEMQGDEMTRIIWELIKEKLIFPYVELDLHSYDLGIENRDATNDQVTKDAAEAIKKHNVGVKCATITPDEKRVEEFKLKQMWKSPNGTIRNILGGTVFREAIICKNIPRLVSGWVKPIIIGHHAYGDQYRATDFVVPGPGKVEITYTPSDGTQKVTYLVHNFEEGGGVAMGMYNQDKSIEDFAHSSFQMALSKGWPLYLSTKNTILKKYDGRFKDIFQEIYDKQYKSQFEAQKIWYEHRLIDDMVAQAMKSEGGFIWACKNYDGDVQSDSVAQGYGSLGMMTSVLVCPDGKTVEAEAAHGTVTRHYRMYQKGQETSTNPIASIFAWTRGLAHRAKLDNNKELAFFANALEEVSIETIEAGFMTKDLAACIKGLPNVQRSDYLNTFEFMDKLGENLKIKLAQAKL
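IDH1-R132H (0.5 ug/mL dispensed) in pH 7.5 Tris buffer was preincubated 30 min with compound, then given a substrate mix of 0.016 mM NADPH and 2 mM alpha-KG for 80 min at room temperature; remaining NADPH was read by diaphorase/resazurin fluorescence.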
Nrf2 ARE act = qHTS of Nrf2 Activators; AREc32 ARE-luciferase reporter (MCF7-derived line), luminescence, 24 h; Potency, µM (top dose mostly 46.1 µM), for the others: top-dose activation, usual class: activators; 410,000 compounds, 0.31% hits; AID 624171, 2012; further: potency means the concentration at half of the fitted maximal effect; % of control where 0% means no effect; nearly all actives have a fitted effect of over 65% in size
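Nrf2 activation is followed as ARE-luciferase induction in the AREc32 line after one day of compound treatment; luminescence is read with Steady-Glo.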
A549 tox = Nrf2 qHTS screen for inhibitors: counterscreen for cytotoxicity | A549 ARE-Fluc cells, CellTiter-Fluor viability, 18-24 h | Potency, µM (series often up to 46 µM), inactives show at the highest dose activity change, negative = cytotoxicity, usual class: inhibitors | 390,000 compounds, 0.16% hits; further: potency means the concentration at half of the fitted maximal effect; on the % scale 0 is the no-effect control and ±100 the full control effect
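A549 ARE-Fluc cells in 5% FBS OPTI-MEM, 5000 cells/well, rested 2 h then exposed to compounds in concentration-response for 18-24 h at 37 °C. Viability by CellTiter-Fluor fluorescence (Ex 405/Em 525) after 30 min; luciferase luminescence (BugLite, 15 min, RT) read afterwards.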
Nrf2 block = Nrf2 qHTS screen for inhibitors | A549 ARE-Fluc reporter, luciferase luminescence, 18-24 h | Potency, µM (doses to about 46 µM), inactives show at the highest dose activity change, negative = inhibition, hits mostly inhibitors | 360,000 compounds, 2.1% hits; further: potency means the concentration at half of the fitted maximal effect; on the % scale 0 is the no-effect control and ±100 the full control effect; nearly all actives have a fitted effect of over 60% in size
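Cells were seeded and rested 2 h, then exposed to compounds for 18-24 h. CellTiter-Fluor was read first as a viability measure. BugLite was added 15 min before the final luminescent read of ARE-luciferase activity in A549 cells.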
* hit, by the source's call; ? = inconclusive; nt = no result shown; ! = not active in a repeat; [ ] = another dose, or the depositor's remark. Unless noted, the call rests on the fitted dose curve; in most records, active means well fitted curve in the direction sought with a large enough effect; inconclusive means small, poorly fitted or top-dose-only effect, or another doubt; inactive means no such curve, though single readings can be large; an effect the other way counts as inactive or inconclusive.

SMILES | LDHA inh | 12-LOX inh | IDH1 R132H inh | Nrf2 ARE act | A549 tox | Nrf2 block
O=C(NCc1ccco1)c1ccc2c(c1)N(Cc1ccccc1)C(=O)CS2 | -12 | -10% | 1% | 5% | -1% | 23µM*
O=C(O)CCn1nnc(-c2cccs2)n1 | -6 | -7% | -2% | 4% | 3% | -16%
O=C1NC2c3c(I)sc(I)c3C(=O)C2O1 (centres undefined) | -5 | ? | 10% | 11µM* | -8% | ?
COc1cc(/C=N\NC(=O)c2ccc(-c3ccccc3)cc2)cc(OC)c1OC(C)=O | -2 | 22% | -9% | 5% | 2% | 13µM*
CCc1ccc2oc(=O)cc(-c3oc4ccccc4c3NC(=O)C3CC3)c2c1 | 1 | 7.9µM* | nt | nt | nt | nt
Cc1cc(Br)ccc1NC(=O)C1C2CCC(O2)C1C(=O)O (centres undefined) | -4 | 5µM* | -9% | 1% | 11% | ?
C=CCSc1ccccc1NC(=O)c1cc(C)cc(C)c1 | -1 | 35µM* | nt | nt | nt | nt
O=C(CSc1ccccc1)Nc1cccc(S(=O)(=O)N2CCCC2)c1 | -2 | 2% | 1% | 0% | -2% | 3%
O=C(NNC(=S)NC(=O)c1ccc(F)cc1)c1ccncc1 | 4 | ? | 3% | 0% | -1% | -8%
COCCNC(=S)N(C)[C@H]1C[C@H]2c3cc(-c4ccccc4)ccc3CCN2C(=O)[C@H]1[C@H](C)O | -32* | ? | -4% | 3% | nt | nt
Cc1ccc(Nc2ccc([N+](=O)[O-])c3nonc23)cc1Cl | 16 | ? | nt | nt | nt | nt
CCC(CC)(CC(=O)Nc1ccccc1CO)C(=O)O | -10 | 7% | nt | nt | nt | nt
CCCN1C(C(=O)c2ccccc2)=C(OC(=O)C(C)(C)C)c2ccccc2S1(=O)=O | 6 | -31% | 11% | -3% | ? | ?
CCOc1ccc(NC(=O)C#Cc2ccccc2)cc1 | 1 | 16% | nt | nt | nt | nt
O=C(O)C(Cc1ccccc1)N1C(=O)/C(=C/c2cccnc2)SC1=S (centres undefined) | 1 | ? | -5% | 3% | -6% | 3%
CCOC(=O)c1ccc(NC(=O)c2c(NCc3cccc(OC)c3OC)sc3c2CCC3)cc1 | 2 | -20% | -30% | 16% | 0% | nt
Nn1c(SC(C(=O)N2CCOCC2)c2ccccc2)nnc1-c1ccccc1F (centres undefined) | 3 | ? | nt | nt | nt | nt
CCCCn1c(=O)[nH]c(=O)c2c1nc(CCC(=O)NC1CCCCCC1)n2CC(C)C | 5 | 17% | nt | nt | nt | nt
CC(NO)C(C)(C)NO (centres undefined) | -2 | 22µM*! | 0% | -1% | -3% | nt
Cc1ccc(CNC(=O)c2nn(C)c3c2CS(=O)(=O)c2ccccc2-3)cc1 | -4 | 11% | 0% | -1% | 2% | 19%
CC(=O)N1N=C(c2ccc(NS(=O)(=O)c3ccccc3)cc2)CC1c1ccco1 (centres undefined) | 0 | -1% | -4% | 4% | -10% | -2%
COc1cccc2cc(S(=O)(=O)c3ccc(Cl)cc3)c(=O)oc12 | 22 | ? | nt | nt | nt | nt
Cc1ccc(OCC(=O)c2cc(C)n(Cc3cccs3)c2C)c([N+](=O)[O-])n1 | -1 | 8% | -5% | 0% | -6% | 12µM*
CCCCCCCCN1C(=O)[C@H](CC(=O)NCc2ccc(C)o2)C[C@@]2(C(=O)OC)CC(C)(C)CC=C12 | 6 | 40µM* | nt | nt | nt | nt
Fc1ccc(NC(=S)NCCC(c2ccccc2)c2ccccc2)cc1Cl | -2 | 25µM* | nt | nt | nt | nt
SMILES | LDHA inh | 12-LOX inh | IDH1 R132H inh | Nrf2 ARE act | A549 tox | Nrf2 block
COC(=O)c1cc2c(c3c4ccccc4n(S(=O)(=O)c4ccc(OC)cc4)c13)C(=O)N(Cc1ccco1)C2 | nt | 40µM* | nt | nt | nt | nt
C(=N\Nc1ccccc1)/c1ccc(N2CCOCC2)cc1 | 5 | 14µM* | 0% | 1% | -3% | ?
O=C(Nc1ccc(S(=O)(=O)N2CCCCC2)cc1)c1ccc(F)cc1 | -3 | -18% | 12% | -1% | -8% | 29µM*
COCCn1c(SCc2ccc(C(=O)OC)o2)nc2ccccc2c1=O | -1 | 2% | 7% | -1% | -1% | 2%
Cc1ccc(S(=O)(=O)N2CC(O)C[C@H]2C(=O)OCC(=O)N2CCN(c3ccc(F)cc3)CC2)cc1C (some centres undefined) | -2 | 3% | 0% | 0% | -11% | 16µM*
O=C1C(=Cc2ccco2)CCC1=Cc1ccco1 | -10 | 35µM* | 6% | 18% | ? | -6%
O=C(Nc1ccc(F)cc1)c1nc(S(=O)(=O)Cc2ccc(F)cc2)ncc1Cl | -11 | ? | nt | nt | nt | nt
Cc1cc(Sc2nnc(/N=C/N(C)C)s2)c2ccccc2n1 | -10 | 0% | 0% | -4% | -14% | 7.3µM*
O=C(Oc1ccccc1N1C(=O)C2CCCCC2C1=O)c1ccccc1F (centres undefined) | -6 | -1% | 0% | 5% | -7% | -1%
COc1ccc(-c2nc(C#N)c(NCC(c3cccs3)N3CCOCC3)o2)cc1 (centres undefined) | 9 | ? | nt | nt | nt | nt
O=C(NCCCN1CCOCC1)C(=O)NCc1ccc(Cl)cc1 | -10 | 0% | -6% | 0% | -4% | -21%
COc1ccc(C2COc3cc(O)ccc3C2)c(OC)c1O (centres undefined) | 7 | 35µM* | 10% | 1% | 5% | 6%
Cc1ccc(OCC(=O)Nc2cccc(S(=O)(=O)N3CCCC3)c2)cc1C | 0 | -1% | 10% | 0% | nt | nt
COCCCNc1nc(NCc2ccccc2OC)c2cnn(C)c2n1 | -2 | ? | nt | 4% | 9% | nt
COc1ccc(OC)c(C2=NS(=O)(=O)N(C)C(C(=O)Nc3ccc(F)cc3F)=C2)c1 | -6 | -29% | 2% | 0% | ? | 15µM*!
C/C(=N\O)c1cc2cc(Br)cc(Br)c2oc1=O | 40 | ? | nt | nt | nt | nt
Cc1ccc(CNC(=O)CN(c2ccc(C(C)C)cc2)S(=O)(=O)c2c(C)n[nH]c2C)cc1 | -1 | -30% | -21% | 0% | ? | 23µM*
COc1ccc2c(c1)[nH]c1c(N3CCSCC3)ncnc12 | -2 | 10% | 19% | 2% | ? | 21µM*
Cc1ccc(N/N=C/c2ccc(C#N)cc2)cc1Cl | 4 | 3.2µM* | nt | nt | nt | nt
CC(=O)Nc1ccc(-n2cc(-c3ccccc3)[nH]c2=S)cc1 | -10 | 28µM* | 6% | 3% | -10% | -18%
Cc1cc(N2CCN(C(=O)/C=C/C(=O)O)CC2)c2ccccc2n1 | -9 | -3% | -6% | 0% | ? | -9%
S=C(NCC1CCCCC1)Nc1ccc(Oc2ccccc2)cc1 | -2 | 40µM* | 0% | 0% | -23% | ?
